In PubChem BioAssay (NCATS):
Inconclusive results are not listed. Calls of active or inactive are those of the source. Calls come from the whole dose curve; as a rule, active = well fitted inhibition curve with a large enough effect; inconclusive = small, poorly fitted or top-dose-only effect; inactive = flat fitted curve, though single readings scatter. *1 amine or outer side, *2 acyl side, *3 side chain or, on linkers, in order; H or OH if unused. Where a SMILES comes first, the peptide text is derived from it. Bridges are numbered along the chain shown (N, C = ends). [ ]: non-standard residue; d: D form. The star is where a group is joined. pTerphenylCO(4''-OnC5H11) = CCCCCOc1ccc(-c2ccc(-c3ccc(C(=O)*)cc3)cc2)cc1; Orn(4R-OH,5R-OH) = O=C([C@H](C[C@@H](O)[C@@H](O)N[*:3])N[*:1])[*:2]; hTyr(3S-OH,4S-OH) = N[C@H](C(=O)O)[C@H](O)[C@@H](O)c1ccc(O)cc1; Pro(3S-OH,4S-Me) = C[C@H]1CN[C@H](C(=O)O)[C@H]1O; Hyp = O=C(O)[CH]1C[CH](O)CN1; Phe(ol) = N[CH](CO)Cc1ccccc1; Iva = CC[C](C)(N)C(=O)O; Aib = CC(C)(N)C(=O)O

biological target: Calcium and integrin-binding protein 1 (Homo sapiens) (UniProt Q99828); experiment: Primary qHTS for Identification of Calcium Integrin Binding Protein 1 (CIB1) Competitor (AID 1508620); conditions: CIB1-GST / FITC-alphaIIb peptide fluorescence polarization; series mostly up to 114 µM; activity change, negative = inhibition: at the top concentration;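 for activity change, negative = inhibition: GST tagged CIB1 binding a fluorescein labelled alphaIIb integrin peptide tracer; top concentration of the series differs between compounds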
Sequence (Q99828 whole entry, looked up): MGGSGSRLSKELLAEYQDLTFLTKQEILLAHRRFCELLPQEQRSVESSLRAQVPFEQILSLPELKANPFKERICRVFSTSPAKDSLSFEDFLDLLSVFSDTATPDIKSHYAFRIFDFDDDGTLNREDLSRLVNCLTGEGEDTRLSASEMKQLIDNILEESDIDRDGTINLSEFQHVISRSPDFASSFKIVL
Procedure, shortened: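 Fluorescence polarization competition: CIB1-GST (1 uM final) preincubated with compound 15 min at room temperature, then FITC-labeled alphaIIb peptide (100 nM final) added for another 15 min. Polarization read at Ex 480/Em 540.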
% is set by controls: 0 for no effect and ±100 for the full control effect; potency is the fitted concentration of half-maximal effect.

SMILES | activity change, negative = inhibition | Potency
COc1ccc(N2CCN(C(=O)c3cc4c(s3)-c3ccccc3S(=O)(=O)C4)CC2)cc1 | -0.539% (inactive) | 
CCOC(=O)c1csc(Nc2ccc(Cl)cc2)n1 | -0.012% (inactive) | 
COc1ccc(CNCc2cccc3ccccc23)cc1 | 3.27% (inactive) | 
O=C1Nc2ccccc2-c2nc3ccccc3c(=O)n2-c2c(O)cccc21 | -6.57% [at 57.7 µM] (inactive) | 
COc1ccc(NC(=O)c2ccc(-c3ccc(-c4nnc(C)o4)cc3C)cc2)cc1N1CCN(C)CC1 | -1.36% (inactive) | 
COC1CC(=O)C23C(=O)NC(Cc4c[nH]c5ccccc45)C2C(C)C2(C)OC2C3/C=C/CC(C)CC1O (stereo not drawn) | -6.79% [at 57.7 µM] (inactive) | 
C=C1C(=O)O[C@@H]2/C=C(/C)[C@@H](OC(C)=O)C/C=C(\C)C[C@@H](OC(=O)/C(=C/CO)CO)[C@@H]12 | 2.03% [at 57.7 µM] (inactive) | 
CCC(C)C(=O)Oc1cc(C)ccc1C1(COC(=O)C(C)C)CO1 (stereo not drawn) | 1.16% [at 57.7 µM] (inactive) | 
COc1cc(F)c(C(C)C)cc1-c1ccc(C(F)(F)F)cc1CN1C(=O)OC(c2cc(C(F)(F)F)cc(C(F)(F)F)c2)C1C (stereo not drawn) | 2.49% (inactive) | 
COc1cc(CCc2ccc(OCC=C(C)C)cc2)cc(OC)c1OC | 1.34% [at 57.7 µM] (inactive) | 
Cc1c(OCc2cccc(-c3ccc(C(=O)O)cc3)c2)cc2c(c1C)C(=O)C(C1CCCC1)C2 (stereo not drawn) | 35.4% (inactive) | 
CC1(C)OC[C@H](NC(=O)Nc2ccc(Br)cc2Br)[C@H](c2ccccc2)O1 | 5.07% (inactive) | 
Oc1ccc(-c2cnc3ccc(NCc4ccco4)nn23)cc1 | -13.6% (inactive) | 
CC(C)(F)CC(NC(c1ccc(-c2ccc(S(C)(=O)=O)cc2)cc1)C(F)(F)F)C(=O)NC1(C#N)CC1 (stereo not drawn) | 3.22% (inactive) | 
C=C1C(=O)OC2/C=C(\CO)CC/C=C(\C=O)C(O)C(OC(=O)C(C)CC)C12 (stereo not drawn) | -6.73% [at 57.7 µM] (inactive) | 
CCCCCOc1ccc(-c2ccc(-c3ccc(C(=O)N[C@H]4C[C@@H](O)[C@@H](O)NC(=O)[C@@H]5[C@@H](O)[C@@H](C)CN5C(=O)[C@H]([C@@H](C)O)NC(=O)[C@H]([C@H](O)[C@@H](O)c5ccc(O)cc5)NC(=O)[C@@H]5C[C@@H](O)CN5C(=O)[C@H]([C@@H](C)O)NC4=O)cc3)cc2)cc1 ({pTerphenylCO(4''-OnC5H11)}-[Orn(4R-OH,5R-OH)]T[Hyp][hTyr(3S-OH,4S-OH)]T[Pro(3S-OH,4S-Me)]; lactam 1-C) | 4.44% [at 57.7 µM] (inactive) | 
COC1CC/C=C(\C)C(=O)Nc2cc(O)cc(c2)CC(C)CC(OC)C(O)C(C)/C=C(\C)C1OC(N)=O (stereo not drawn) | -0.733% [at 57.7 µM] (inactive) | 
COc1ccccc1S(=O)(=O)Nc1ccc2c(c1)CN(C)C(=O)N2 | -1.26% (inactive) | 
COc1cccc(N2CCN(C3=Nc4c(F)cccc4[C@H](CC(=O)O)N3c3cc(C(F)(F)F)ccc3OC)CC2)c1 | -13.4% (inactive) | 
CS/C=C/C(=O)O[C@@H]1CCC2=CC(=O)C(=C(C)C)C[C@]2(C)[C@H]1C | -7.91% [at 57.7 µM] (inactive) | 
O=c1[nH]cnc2c([C@@H]3N[C@H](CO)[C@@H](O)[C@H]3O)c[nH]c12 | -1.75% (inactive) | 
CCC(C)(NC(=O)C(CCC(N)=O)NC(=O)C1CC(O)CN1C(=O)C(C)(C)NC(=O)C(C)(C)NC(=O)C(CC(C)C)NC(=O)CNC(=O)C(NC(=O)C(C)(C)NC(=O)C(C)(C)NC(=O)C(C)(C)NC(=O)C(Cc1ccccc1)NC(C)=O)C(C)C)C(=O)N1CC(O)CC1C(=O)NC(C)(C)C(=O)NC(CO)Cc1ccccc1 (stereo not drawn) (Ac-F[Aib][Aib][Aib]VGL[Aib][Aib][Hyp]Q[Iva][Hyp][Aib][Phe(ol)]; configuration not given here) | 1.74% [at 12.4 µM] (inactive) | 
O=C(NCCN1CCN(c2cccc3ccc(O)cc23)CC1)c1ccc(F)cc1 | -4.3% (inactive) | 
O=c1nc(-c2ccccn2)sc2ccccc12 |  | 28.2 µM (active)
C=C1C(=O)O[C@@H]2/C=C(\CO)CC/C=C(/C=O)C[C@H](O)[C@@H]12 | -19.3% (inactive) | 
CC[C@@H](C)[C@@H]1OC2(C=C[C@H]1C)C[C@@H]1C[C@H](C/C=C(\C)[C@H](O[C@H]3C[C@H](OC)[C@H](O[C@H]4C[C@H](OC)[C@H](NC(C)=O)[C@H](C)O4)[C@H](C)O3)[C@H](C)/C=C/C=C3\CO[C@H]4[C@H](O)C(C)=C[C@@H](C(=O)O1)[C@@]34O)O2 (stereo partly drawn) | 0.525% [at 57.7 µM] (inactive) | 
CN(C)CC#CCCC(=O)C(O)(c1ccccc1)C1CCC1 (stereo not drawn) | 4.4% (inactive) | 
C=C(NC(=O)C(=C)NC(=O)c1csc(C2=NC3c4csc(n4)C4NC(=O)c5csc(n5)C(C(C)(O)C(C)O)NC(=O)C5CSC(=N5)/C(=C/C)NC(=O)C(C(C)O)NC(=O)c5csc(n5)C3(CC2)NC(=O)C(C)NC(=O)C(=C)NC(=O)C(C)NC(=O)C(C(C)CC)NC2C=Cc3c(C(C)O)cc(nc3C2O)C(=O)OC4C)n1)C(N)=O (stereo not drawn) | 6.72% (inactive) | 
